From PubChem BioAssay AID2283123 (EPA ToxCast)
Records with an inconclusive call do not appear. Activity calls are given as the source filed them. How the source made its calls: active means hit-call score of the fitted dose curve at least 0.9, where 1 is the maximum; inconclusive means response in the unintended direction; inactive means score below 0.9.

molecular target: rat CYP2E1, Cyp2e1 (gene 25086) (UniProt P05182); test: NVS_ADME_rCYP2E1: NovaScreen (NVS) CYP450-related Enzyme Activity (ADME) Assay for rat CYP2E1
Method: NVS_ADME_rCYP2E1 is a biochemical, single-readout assay that uses extracted gene-proteins in a cell-free assay. Measurements were taken 1 hour after chemical dosing in a 96-well plate.NVS_ADME_rCYP2E1 is one of one assay component(s) measured or calculated from the NVS_ADME_rCYP2E1 assay. It is designed to make measurements of enzyme activity, a form of enzyme reporter, as detected with fluorescence intensity signals by Fluorescence technology.Data from the assay component NVS_ADME_rCYP2E1 was analyzed into 1 assay endpoint. This assay endpoint, NVS_ADME_rCYP2E1, was analyzed in the positive analysis fitting direction relative to Acetonitrile as the negative control and baseline of activity. Using a type of enzyme reporter, loss-of-signal activity can be used to understand changes in the enzymatic activity as they relate to the gene Cyp2e1. Furthermore, this assay endpoint can be referred to as a primary readout, because this assay has produced multiple assay endpoints where this one serves a enzymatic activity function. To generalize the intended target to other relatable targets, this assay endpoint is annotated to the cyp intended target family, where the subfamily is xenobiotic metabolism.
Binding assays used specific radioligands (tritiated, iodinated) with non-radioactive competitive displacement ligands in agonist or antagonist protocols (as indicated) and various reference compounds and inhibitors to titrate specific binding to receptors and transporters. Most enzyme assays (CYPs, kinases, phosphatases, proteases, HDACs) used recombinant protein and specific substrates (fluorescence mostly, some colorimetric and radioactive) and inhibitors, followed by a biochemical separation of substrate and product. All assays for the biochemical HTS were initially run in duplicate at a single concentration (10 uM for CYP450 assays and 25 uM for all others). Assay-chemical combinations meeting a pre-defined threshold (e.g., 30% inhibition and other criteria defined below) were then run in singleton concentration-response format with maximum concentration of 20 uM for CYPs and 50 uM for all others. Each assay was run with positive and negative controls, and concurrent controls on every plate. The follow-up (secondary) screen tested active chemical-pairs in concentration series, as well as a few additional assays not tested in the primary screen, some selected negative inactives, and several cases re-run in the concentration series for confirmatory purposes.

Chain of rat CYP2E1, Cyp2e1 (gene 25086) (P05182 whole entry, looked up): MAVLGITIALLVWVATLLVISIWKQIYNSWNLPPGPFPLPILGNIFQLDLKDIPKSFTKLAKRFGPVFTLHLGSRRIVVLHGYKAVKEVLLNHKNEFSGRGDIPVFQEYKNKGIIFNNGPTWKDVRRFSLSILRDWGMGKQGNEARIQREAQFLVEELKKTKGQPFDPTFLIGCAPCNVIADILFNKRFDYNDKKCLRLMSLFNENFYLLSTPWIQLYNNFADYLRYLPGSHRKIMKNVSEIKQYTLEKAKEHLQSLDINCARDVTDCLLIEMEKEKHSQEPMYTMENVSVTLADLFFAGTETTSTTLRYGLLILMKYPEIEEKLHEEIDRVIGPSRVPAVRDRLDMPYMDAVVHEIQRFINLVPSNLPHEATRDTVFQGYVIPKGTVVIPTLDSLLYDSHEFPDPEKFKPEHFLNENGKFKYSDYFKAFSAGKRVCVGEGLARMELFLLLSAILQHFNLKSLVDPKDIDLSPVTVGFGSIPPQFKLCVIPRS

SMILES | outcome | AC50
S=C(S)NCCNC(=S)S.[Mn+2].[S-]C([S-])=NCCN=C([S-])[S-].[Zn+2] | inactive | 
C#CCOC(=O)[C@@H](C)Oc1ccc(Oc2ncc(Cl)cc2F)cc1 |  | 1.6 µM (active)
S=C([S-])NCCNC(=S)[S-].[Mn+2] | inactive | 
N#CSCSc1nc2ccccc2s1 |  | 10 µM (active)
